Screening results deposited in PubChem by The Scripps Research Institute Molecular Screening Center.
GSTO1 counter: inhibitors of recombinant GSTO1, primary screen, counter-screen for RBBP9 inhibitor project, biochemical, fluorescence polarization; activity-based probe fluorescence polarization; inhibition, % at 5.96 µM; Glutathione S-transferase omega-1 (Homo sapiens), P78417; hit rate 1.1% among 300,000;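 active means inhibition above the campaign mean inhibition plus 3 SD, cut at about 35% in these data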;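 further: 0% = GSTO1-1 with DMSO and 100% = wells lacking GSTO1-1 enzyme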
PAD4 inh: human PAD4 inhibitors, primary screen, biochemical, fluorescence polarization, 1536-well format | inhibition, % at 6.36 µM | recombinant PAD4, RCA probe fluorescence polarization | Protein-arginine deiminase type-4 (Homo sapiens), Q9UM07 | hit rate 0.41% among 330,000 | AID 485272, 2010;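 active means percent inhibition above a cutoff equal to the mean of all tested compounds plus 3 SD, cut at about 15% in these data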;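 further: 0% = PAD4 with RCA probe and DMSO and 100% = probe without PAD4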
PME-1 inh: PME-1 inhibitors via competitive probe labeling, primary screen, biochemical, fluorescence polarization, FP-Rh probe, HTS; recombinant PME-1; Protein phosphatase methylesterase 1 (Homo sapiens), Q9Y570; hit rate 0.53% among 320,000; inhibition, % at 5.9 µM;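 active means inhibition above the campaign mean of all compounds plus 3 SD, cut at about 26% in these data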;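 further: competitive labeling of PME-1 active site by serine hydrolase directed probe; 0% = PME-1 with DMSO and 100% = wells lacking PME-1 enzyme; inhibitors block probe labeling so polarization falls and inhibition rises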
Target sequence (Q9Y570 whole entry, looked up): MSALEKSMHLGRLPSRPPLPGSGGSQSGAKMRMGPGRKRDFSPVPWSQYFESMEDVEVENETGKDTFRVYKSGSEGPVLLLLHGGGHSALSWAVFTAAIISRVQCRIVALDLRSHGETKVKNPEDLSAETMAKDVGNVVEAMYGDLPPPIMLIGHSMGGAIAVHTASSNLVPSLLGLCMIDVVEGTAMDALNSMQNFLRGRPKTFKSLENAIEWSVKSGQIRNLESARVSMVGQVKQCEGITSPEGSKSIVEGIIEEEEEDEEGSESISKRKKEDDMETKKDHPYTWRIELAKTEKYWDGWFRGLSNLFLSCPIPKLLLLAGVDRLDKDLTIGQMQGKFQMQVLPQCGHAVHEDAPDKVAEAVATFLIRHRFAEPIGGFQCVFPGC
LYPLA1 counter: LYPLA1 inhibitors, primary screen, counter-screen for PME1 inhibitor project, biochemical, fluorescence polarization, FP-Rh probe ABPP | hit rate 0.16% among 320,000 | inhibition, % at 5.9 µM | Acyl-protein thioesterase 1 (Homo sapiens), O75608 | recombinant LYPLA1;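 active means inhibition above the mean of all tested compounds plus 3 SD, set per campaign, cut at about 14% in these data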;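 further: inhibitors block serine hydrolase probe labeling of LYPLA1 so polarization falls; 0% = enzyme with DMSO and 100% = wells lacking LYPLA1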
Target sequence (O75608 whole entry, looked up): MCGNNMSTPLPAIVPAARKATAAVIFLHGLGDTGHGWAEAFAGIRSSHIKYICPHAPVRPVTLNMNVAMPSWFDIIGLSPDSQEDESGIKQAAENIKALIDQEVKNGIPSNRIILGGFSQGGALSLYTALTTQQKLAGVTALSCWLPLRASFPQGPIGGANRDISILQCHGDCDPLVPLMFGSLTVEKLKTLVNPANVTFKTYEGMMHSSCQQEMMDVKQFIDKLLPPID
LYPLA2 inh: LYPLA2 inhibitors, primary screen, counter-screen for PME1 inhibitor project, biochemical, fluorescence polarization, FP-Rh probe ABPP; Acyl-protein thioesterase 2 (Homo sapiens), O95372; recombinant LYPLA2; inhibition, % at 5.9 µM; hit rate 0.38% among 320,000; AID 2177, 2009;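 active means inhibition above the screen-wide mean plus 3 SD, limit set per campaign, cut at about 26% in these data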;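 further: 0% = LYPLA2 with DMSO and 100% = wells lacking LYPLA2 enzyme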
Fam108B inh: mouse Fam108B serine hydrolase inhibitors, primary screen, counter-screen for RBBP9 inhibitor project, biochemical, fluorescence polarization; AID 1947, 2009; hit rate 0.33% among 300,000; recombinant Fam108B, FP-Rh probe fluorescence polarization; inhibition, % at 9.51 µM;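 active means inhibition above the screen mean inhibition plus 3 SD, computed separately per campaign, cut at about 18% in these data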;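 further: inhibitors lower polarization as less probe binds the enzyme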
LYPLA2 confirm: LYPLA2 inhibitors, retest, confirmation, counter-screen for PME1 inhibitor project, biochemical, fluorescence polarization, FP-Rh probe ABPP. shares compounds with LYPLA2 inh. recombinant LYPLA2. inhibition, % at 5.9 µM. hit rate 72% among 1,100. AID 2232, 2010;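 active means mean inhibition across replicates above the hit cutoff set in the primary screen, cut at about 26% in these data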;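 further: blocked labeling of the enzyme by serine hydrolase FP-Rh probe lowers polarization; 0% = enzyme with DMSO and 100% = wells lacking LYPLA2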
LYPLA2 gel ABPP: LYPLA2 inhibitors in proteome, late-stage follow-up, gel-based competitive ABPP, fluorescence, assay provider. inhibition, % at 20 µM. rhLYPLA2 in mouse brain proteome, gel ABPP FP-Rh. shares compounds with LYPLA2 inh. hit rate 30% among 150;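 active means inhibition of LYPLA2 enzyme probe labeling above about 50%, limit read from the data; inactive means inhibition below that limit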;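 further: loss of FP-Rh probe labeling of the LYPLA2 gel band measured as band density; 0% = DMSO only control band and 100% = blank gel background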
* marks the source's active call; other numbers are inactive results; x = no result given. Shown are actives, neighbours in structure and some others; about 1.8% of the full set was active somewhere.

SMILES | GSTO1 counter | PAD4 inh | PME-1 inh | LYPLA1 counter | LYPLA2 inh | Fam108B inh | LYPLA2 confirm | others
COc1cccc(C(=O)NCC2CCN(c3ccc(S(=O)(=O)N4CCOCC4)cc3)CC2)c1 | -3 | 1 | -3 | 0 | 29* | 0 | 20
COc1ccc(NC(=O)c2cc(F)c(F)cc2Cl)cc1Cl | -9 | 3 | 2 | 3 | 28* | -1 | 20
CCOC(=O)C1CCCN(C(=O)c2cccc(S(=O)(=O)N(C)c3ccc(C)cc3)c2)C1 (configuration not stated) | x | -10 | 2 | 0 | -2 | x | x
O=C(CCCN1C(=O)c2cccc3cccc(c23)C1=O)N1CCN(c2ccccc2O)CC1 | -3 | 3 | 4 | 8 | 49* | 10 | 49*
COc1ccc(C(=O)O/N=C2\CCCc3nonc32)cc1 | 2 | 4 | 8 | 1 | 42* | 2 | 61*
Cc1c(Nc2ccc3nonc3c2[N+](=O)[O-])c(=O)n(-c2ccccc2)n1C | 13 | -15 | -3 | -1 | 32* | -2 | 37*
O=C(O)c1cccnc1SCc1cccc(Br)c1 | 3 | 0 | -6 | -3 | -5 | 3 | x
N#Cc1cc([N+](=O)[O-])ccc1Oc1ccc(-c2nnco2)cc1 | 2 | 2 | 4 | 9 | 30* | 3 | 21
C#CCOCCOCCOCCNc1nc(N2CCN(C(=O)CCCCCCCCCCNC(=O)[C@H]([C@@H](C)CC)n3cc(CCCCCN)nn3)CC2)nc(N2CCN(C(=O)CCCCCCCCCCNC(=O)[C@@H]([C@H](C)O)n3cc(C)nn3)CC2)n1 | 12 | -5 | -7 | 0 | 29* | -2 | 29*
CC1CN(C(=O)CCC(=O)N2CCN(c3cccc(C(F)(F)F)c3)CC2)c2ccccc2O1 (configuration not stated) | -3 | 1 | 6 | 12 | 59* | 4 | 59* | LYPLA2 gel ABPP=44
CC(C)(Oc1ccc(Cl)cc1)C(=O)NC1=NN(c2ccccc2)C(=O)C1 | 19 | -9 | 6 | 3 | 9 | 7 | x
CC(=O)c1ccc(N2CCN(C(=O)c3c(-c4ccccc4Cl)noc3C)CC2)cc1 | -2 | 0 | 2 | 0 | 0 | 0 | x
O=C(O)c1cc(NN=Nc2cccc([N+](=O)[O-])c2)cc([N+](=O)[O-])c1 | -4 | -1 | 9 | 10 | 28* | 4 | 28*
Cc1ccc(-c2noc(C3CCN(S(=O)(=O)c4ccc5c(c4)OCCO5)CC3)n2)o1 | 2 | 0 | 7 | 6 | 56* | 0 | 54* | LYPLA2 gel ABPP=9
Cc1ccc(Cl)cc1NC(=O)CN1C(=O)COc2ccc(S(=O)(=O)N3CCOCC3)cc21 | 1 | 3 | 0 | 1 | 6 | 0 | x
COCCn1c(=O)[nH]c2cc(C(=O)NCCN3CCN(c4cccc(Cl)c4)CC3)ccc2c1=O | 0 | -1 | -5 | 6 | 45* | 0 | 36*
O=C(Nc1ccc(Cl)cc1)Nn1cnc2ccccc2c1=O | 4 | -2 | -6 | -5 | 30* | 0 | 34*
Cc1sc(-c2ccncc2)nc1OC(=O)c1ccc(F)cc1F | 7 | 2 | -4 | -1 | 4 | 0 | x
CCC(CC)C1C(C#N)=C(N)Oc2cc(C)oc(=O)c21 (configuration not stated) | -2 | -5 | -2 | -3 | -5 | 4 | x
N#CCSc1nc2cc(C(=O)N3CCCC3)ccc2c(=O)n1Cc1ccccc1 | -5 | 2 | -2 | 0 | 6 | -5 | x
COCCn1c(SCC(=O)N2CCOCC2)nnc1-c1ccco1 | 1 | 5 | -5 | 5 | 3 | -2 | x
CCN(CC)S(=O)(=O)c1ccc(OC)c(NC(=O)OCc2ccccc2)c1 | -2 | 2 | 10 | 0 | 18 | 5 | x
O=C(Cn1cnc2ccccc2c1=O)c1ccc(OC(F)F)cc1 | 6 | 3 | -6 | 0 | 52* | 2 | 67* | LYPLA2 gel ABPP=70*
Cc1ccc(SCc2cc(=O)n3[nH]c(C)nc3n2)cc1 | 0 | -7 | 4 | -1 | -4 | 0 | x
CN(CC(=O)Nc1cccc(F)c1)C(=O)c1ccccc1CCc1ccccc1 | -8 | 8 | 0 | -4 | -6 | -1 | x
SMILES | GSTO1 counter | PAD4 inh | PME-1 inh | LYPLA1 counter | LYPLA2 inh | Fam108B inh | LYPLA2 confirm | others
Cc1ccc(S(=O)(=O)Nc2cccc(-n3cnnn3)c2)cc1C(=O)O | 2 | -3 | 14 | 1 | 33* | 1 | 1
CCOc1ccc(N2CC(C(=O)NCCCc3ccccc3)CC2=O)cc1 (configuration not stated) | x | -2 | 3 | -2 | 5 | x | x
CC(C)c1c(C(=O)N/N=C/c2ccccc2OCc2c(F)cccc2Cl)nnn1-c1nonc1N | -2 | 1 | -4 | -8 | -11 | -16 | x
O=C(c1cc(-c2ccc3c(c2)OCO3)on1)N1CCN(c2ccccc2)CC1 | 11 | 5 | 5 | 6 | 28* | 1 | 16
CON=Cc1ccc(N2CCN(C(=O)c3ccc(Cl)cc3Cl)CC2)c([N+](=O)[O-])c1 | x | x | x | x | x | x | x | LYPLA2 gel ABPP=29
CCCCCCN1CC(=O)N2Cc3[nH]c4ccccc4c3C[C@H]2C1=O | -1 | 0 | 4 | -1 | 58* | 0 | 58* | LYPLA2 gel ABPP=35
O=C(CN1C(=O)COc2ccc(S(=O)(=O)N3CCOCC3)cc21)Nc1cccc(Cl)c1 | 0 | 0 | -2 | -7 | 33* | 2 | 46*
CC(C)c1ccc(NC(=O)NCc2ccccn2)cc1 | 2 | 5 | 5 | 4 | 28* | 0 | -2
CCOc1cccc(Nc2ccc([N+](=O)[O-])cn2)c1 | 1 | 3 | 0 | 4 | 28* | 3 | 21
O=[N+]([O-])c1ccc2[nH]c(O)c(N=Nc3ccc(F)cc3)c2c1 | -1 | -1 | -2 | -1 | 2 | -1 | x
